Experimental data from PubChem BioAssay (Tox21).
Results filed as inconclusive are left out. A call without a number means that no potency is given here. Calls of active or inactive are those of the source. Calls come from the whole dose curve; as a rule, active = well fitted cell-killing curve with a large enough effect in the repeat runs; inconclusive = weak or mixed curves, or effect the other way; inactive = flat fitted curve, though single readings scatter.

Legend:
[1] = cAMP Responsive Elements (CRE) small molecule antagonists, cell-based qHTS assay: qHTS cell viability counter screen (AID 2060913); note: nearly all actives have a fitted effect of over 40% in size
Summary of the method: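 CRE-bla HEK293T cells were seeded in assay medium with 10% dialyzed FBS, incubated 18 hrs at 37 C, then exposed to compounds plus 0.25 uM final NKH477 for 3 hrs. Viability was read by CellTiter-Glo luminescence after 30 min, in the same wells.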

[2] = cAMP Responsive Elements (CRE) small molecule agonists, cell-based qHTS assay: qHTS cell viability counter screen (AID 2060914); note: nearly all actives have a fitted effect of over 50% in size
Summary of the method: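 Luminescence read-out (CellTiter-Glo, 30 min RT) of ATP-based viability in CRE-bla HEK 293T cells, run in the same wells as the β-lactamase reporter assay after 3 h compound treatment at 37 °C.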

Q: Which Potency [1] does the source give for `CCCC(CCC)C(=O)O` here?
A: inactive

Q: What about the Potency [2] of the same compound?
A: inactive

Q: For `O=c1ccc2ccccc2o1`, which Potency [1] is on record?
A: inactive

Q: What about the Potency [2] of the same compound?
A: inactive

Q: For `O=[N+]([O-])c1ccc(F)c(Cl)c1`, which Potency [1] is on record?
A: inactive

Q: What about the Potency [2] of the same compound?
A: inactive

Q: Which Potency [1] does the source give for `CCCCCCCCCCCC(=O)OCC(C)OC(=O)CCCCC(=O)O` (stereo not drawn) here?
A: inactive

Q: What about the Potency [2] of the same compound?
A: inactive

Q: With `Cc1ccc(O)c2ncccc12` as the compound, how does the Potency [1] read?
A: inactive

Q: And the Potency [2]?
A: inactive

Q: Which results are given for `CCCCCOC(=O)Nc1nc(=O)n([C@@H]2O[C@H](C)[C@@H](O)[C@H]2O)cc1F`?
A: Potency [1]: inactive; Potency [2]: inactive

Q: For `CCN(CC)CCOC(=O)C(Cc1cccc2ccccc12)CC1CCCO1` (stereo not drawn), which Potency [1] is on record?
A: inactive

Q: And the Potency [2]?
A: inactive

Q: For `N=C1N=C(N)c2ccccc21`, which Potency [1] is on record?
A: inactive

Q: What about the Potency [2] of the same compound?
A: inactive

Q: Which Potency [1] does the source give for `CC(C)(Oc1ccc(Cl)cc1)C(=O)OCCCOC(=O)C(C)(C)Oc1ccc(Cl)cc1` here?
A: inactive

Q: What about the Potency [2] of the same compound?
A: inactive
